These results are taken from ChEMBL document CHEMBL4513216, “Probing the Open Global Health Chemical Diversity Library for Multistage-Active Starting Points for Next-Generation Antimalarials” (ACS Infect Dis, 2020).

Screen size: about 68,000 compounds; about 2,700 (4%) showed an effect of 50% or more. The sample as a whole holds a higher share of strong results than the screen did.

For the test, the system named is Plasmodium berghei. The experiment in a line: Screen against P. berghei liver stage (PbLuc), transformed with Luciferase, at 2uM. The conditions noted are these: tested at 2 uM. Format: functional, HepG2.
On to `CNC(=O)COc1cccc(CNC(=O)c2c(C)noc2C)c1`, for which the INHIBITION was 24.36%.
The same measure for `O=C1C[C@H]2[C@@H](CCN2C(=O)c2cscn2)N1Cc1cccnc1`: -12.98%; for `Cc1ccc2[nH]c([C@H]3CCN(CC4CCCCC4)C3)nc2c1`: 63.89%; for `CC(C)CN(CC(O)c1ccc(F)cc1)C(=O)c1cc[nH]n1` (stereo not given): 10.91%.
With `CCOC(=O)C(C)Nc1ccc(CCN2CCOCC2)cc1` (stereo not given) the figure was -48.91%.
`NC(=O)C1CCN(C(=O)NCc2ccccc2Cn2cncn2)CC1`: the INHIBITION is 64.07%.
The same measure for `Cc1nc(CN2CCCN(C(=O)c3c(C)noc3C)CC2)cs1`: 3.38%.
With `CCOc1ncccc1C(=O)NC1CC(=O)N(CC(F)(F)F)C1` (stereo not given) the figure was -27.19%.
Take `Cc1cc(C)c(CNC(=O)N(C)Cc2cccc(F)c2)c(=O)[nH]1`: the INHIBITION is -9.17%.
For `Cc1cc(CN2CCC(N(C)Cc3noc(C4CC4)n3)C2)no1` (stereo not given), the INHIBITION was -17.31%.
With `COc1ccnc(N2CCN(Cc3ncc(C(C)(C)C)o3)CC2)n1` the figure was 2.67%.
The same measure for `COc1cccc(OC)c1C(C(=O)O)N(C)Cc1c(C)n[nH]c1C` (stereo not given): 17.2%; for `O=C(Nc1ccc(Cl)cc1)c1nn(C2CCS(=O)(=O)C2)c2c1CCCC2` (stereo not given): 14.16%.
Turning to `CC(C)(C)c1coc([C@@H]2COCCN2Cc2c[nH]c3ccccc23)n1`, the INHIBITION was determined as 27.44%.
With `CC(=O)N1CCOC2(CCN(C(=O)C3CC3)CC2)C1` the figure was -31.76%; with `Cc1ccc(C(=O)Nc2ccc(OC3CCN(C)CC3)cc2)c(C)c1`, 55.84%; with `COc1ccc(-c2cc3cccn(CC(=O)N4CCOCC4)c-3n2)cc1`, -16.87%.
Consider `Cc1ccc(S(=O)(=O)NC[C@H]2OC[C@@H](NCc3ccncc3)[C@@H]2O)cc1`, for which the INHIBITION was determined as 16.47%.
The same measure for `Cc1cc(=O)n2ncnc2n1CC(O)c1ccccc1Cl` (stereo not given): 5.36%.
The same measure for `Nc1nccc(C2CCCCN2Cc2cccc(F)c2)n1` (stereo not given): 25.72%; for `CCCn1cnc2c1CN(S(=O)(=O)Cc1ccccc1)[C@H](C(=O)OC)C2`: 60.6%; for `CCc1nnsc1C(=O)N1CCCC1c1c(C)nn(C)c1OC` (stereo not given): -12.75%.
The same measure for `Cc1ccc(S(=O)(=O)N2CCC(S(=O)(=O)c3nncn3C)CC2)cc1C`: -19.3%; for `CCC1CN(C(=O)c2cccc(O)c2)CCC(=O)N1Cc1ccccc1` (stereo not given): -0.23%.
Take `Cc1ccc(C)c(NS(=O)(=O)c2cc3c(c(C(=O)O)c2)OCCO3)c1`: the INHIBITION worked out at -5.09%.
With `O=C(NCC(=O)N1CCc2ccccc2C1)c1cnccn1` the figure was 23.94%; with `CN(C)CCOCc1nnc2n1CCN(Cc1ccsc1)C2`, 20.2%.
In the case of `Fc1ccccc1Cn1c(C2CCNCC2)cc2cccnc21`, the INHIBITION was -23.54%.
With `CN(Cc1ccsc1)C(=O)CN1CCOC(Cn2cncn2)C1` (stereo not given) the figure was 46.09%; with `CNC(=O)CCN1CCCC1c1ccccc1Br` (stereo not given), 51.76%.
The same measure for `c1nc(N2CCCC(Cn3cncn3)C2)c2ccsc2n1` (stereo not given): -1.74%; for `Cc1cc(NCCNc2ccc(C#N)cn2)nc(C)n1`: 21.81%; for `COc1ccc(Cl)cc1NCC(=O)NCCNc1ncccn1`: -5.6%.
With `Cn1ccc(C(=O)NC2CCC23CCN(C(=O)c2ccccn2)CC3)c1` (stereo not given), the INHIBITION was 53.29%.
The same measure for `OC1(Cn2ccc3ncccc32)CCN(Cc2cc(F)cc(F)c2)CC1`: 31.56%; for `Cc1cc(NC(=O)N2CCOC(C(N)=O)C2)ccc1Br` (stereo not given): 29.89%; for `O=C(CNC(=O)c1ccccc1I)NCc1ccccc1F`: -20.75%.
With `O=C(CCc1ccccc1)C1CCCN(Cc2cncn2C2CC2)C1` (stereo not given) the figure was 21.67%.
The same measure for `CC(C)OCCC(=O)Nc1c(-c2ccc(F)cc2)ncn1C`: 6.47%; for `OC1(CNc2cccc(F)c2)CCNCC1`: -14.66%.
For the molecule `O=C(Cn1cccn1)NCC1CCCN(Cc2ccccc2)C1` (stereo not given), the INHIBITION was determined as 81.59%.
With `CSc1ccccc1CN1C[C@@H]2CC[C@H]1CN(Cc1[nH]cnc1C)C2` the figure was 8.26%; with `Fc1ccc(OCCNC2CCN(Cc3ccccn3)CC2)c(F)c1`, -31.26%; with `CSCCNC(=O)C1CCC(=O)N(C2CCCC2)C1` (stereo not given), 21.24%.
As to `OCC(CO)Nc1nc(C(F)F)nc2ccccc12`, the INHIBITION is -11.32%.
With `COCc1noc(CN2CC(Cc3ccccc3)CC2=O)n1` (stereo not given) the figure was 14.12%; with `Cc1nnc(NC(=O)CN2CCc3nn(C)c(=O)cc3C2)s1`, 23.27%.
With `O=C(O)CCn1ccc(=O)c2cc(F)ccc21` the figure was 55.73%; with `CO[C@@H]1CCN(S(=O)(=O)c2cccs2)[C@H]1Cc1cccnc1`, 30.39%.
As for `N#Cc1ccc(N2CCCN(CCCn3cncn3)CC2)cc1`, the INHIBITION turned out to be -27.36%.
With `O=C(NC1CCCC1)O[C@H]1COCCN(c2nc3ccccc3s2)C1` the figure was 51.26%; with `O=C(NCc1nnc2n1CCC2)N(Cc1ccco1)C1CC1`, 17.52%.
With `COc1ccnc(NCc2ccccc2Cn2cccn2)n1` the figure was -136.67%; with `CN(Cc1ccc([S+](C)[O-])cc1)c1ccc(Br)cn1` (stereo not given), 67.28%.
The same measure for `Cc1cc(C)nc(NCCC(=O)NCCn2ccnc2C)n1`: 28.4%; for `CCC(CC)c1cc(CNC(=O)N2CCC[C@@H]2CO)on1`: -1.89%; for `Cc1noc(C(C)C)c1C(=O)NCCN1CCCCCC1=O`: 60.21%.
With `O=C(Nc1cccc(Cl)c1)c1nn(C2CCS(=O)(=O)C2)c2c1CCCC2` (stereo not given), the INHIBITION is 21.33%.
In the case of `COc1cccc(CCNCc2c(C)nn(C)c2N(C)C)c1`, the INHIBITION is reported as 67.59%.
The same measure for `Cc1cc(C)c2c(OCC(=O)N(C)CC(=O)NC(C)C)nn(C)c2n1`: 44.95%; for `CN(Cc1ccc(Cl)s1)C(=O)Cn1nc(-c2ccc(F)cc2)oc1=O`: 14.82%; for `COc1c(C2CCCN2Cc2nnc(C3CC3)n2C)c(C)nn1C` (stereo not given): 28.1%.
With `CNC(=O)NC(=O)CCN1CCN(c2nccs2)CC1` the figure was 27.2%; with `Cc1cnc(CNc2ncc(C)c(-c3cnn(C)c3)n2)cn1`, -20.35%.
With `COc1cccc(CC(=O)N2CCCC2c2nc(C)c(C)c(O)n2)c1` (stereo not given) the figure was 55.74%; with `CC(CCN(C)C)NC(=O)c1cccc(C(F)(F)F)c1F` (stereo not given), 52.38%; with `Cc1cc(-c2cc(C3CCOC3)c(C#N)c(N)n2)ccc1Cl` (stereo not given), 21.33%.
In the case of `CCc1n[nH]c(C2CN(C(=O)c3ccc(Cl)cn3)CCO2)n1` (stereo not given), the INHIBITION is recorded as 22.69%.
The same measure for `O=C(C1CCCCC1)N1CCC2(COc3ncccc3S(=O)(=O)N2)C1` (stereo not given): -15.49%; for `CC(C)c1noc(C(C)N2CCN(Cc3nnc(C4CC4)o3)CC2)n1` (stereo not given): 58.52%.
With `O=S1(=O)c2cccnc2OC(COc2ccccc2)CN1CC1CC1` (stereo not given) the figure was 22.01%.
Consider `CNC(=O)N1CC[C@@H]2CN(Cc3cccc(OC)c3)S(=O)(=O)[C@@H]2CC1`, for which the INHIBITION was determined as -72.58%.
The same measure for `CC1(C)[C@@H]2CC=C(CN3CCCn4nc(C(=O)NCCO)cc4C3)[C@H]1C2`: 53.17%; for `Cc1nccc(C2CCCCN2Cc2ccc(F)cc2)n1` (stereo not given): -10.12%.
The same measure for `COCCOc1ccccc1NC(C)C(=O)NC(=O)NC(C)(C)C` (stereo not given): -19.21%; for `CCOc1ncccc1NC(=O)NC1CCN(S(C)(=O)=O)CC1`: -68.26%; for `CC(C)OCc1cccc(NC(=O)N(C)Cc2ncnn2C)c1`: 31.51%.
The same measure for `CC(C)CN1CCN(C(=O)c2[nH]nnc2Nc2ccccc2F)CC1`: -19.92%; for `O=C1[C@@H]2CCN(Cc3ccoc3)C[C@@H]2OCCN1Cc1cccnc1`: -32.67%; for `Cc1ccc(CN2C[C@@H](OCc3ccccn3)[C@H]3COC[C@H]32)o1`: -4.92%.
Turning to `CCCn1ncc(C2CC(=O)NCc3nc4cc(C)ccn4c32)c1C` (stereo not given), the INHIBITION came to 48.21%.
The same measure for `COc1cc(C)c(S(=O)(=O)CC(=O)N(C)C(C)C)cc1OC`: 10.72%; for `COC(=O)c1cc(C2CC2)nc2c(C#N)cnn12`: 11.95%; for `COc1ccc(CN2CCO[C@H]3[C@H](Oc4ccccn4)CC[C@@H]32)cc1`: -0.68%.
For the molecule `CC(C)N1C(=O)CN(CCCO)CC1(C)C`, the INHIBITION is -4.81%.
Turning to `CC(C)CS(=O)(=O)N1C[C@@H]2C[C@H](C(=O)NCc3ccccc3)[C@H](C1)O2`, the INHIBITION is 75.33%.
With `O=S(=O)(NCCCn1cncn1)c1ccc2c(c1)CCO2` the figure was -9.13%; with `C[C@@H]1CN(C(=O)c2ccc(Br)cc2F)CC(C(N)=O)O1` (stereo not given in full), 57.34%.
With `CC[C@@H]1N(Cc2ccc(F)cc2)CCC[C@]12CCC(=O)N2CCOC` the figure was 1.78%.
In the case of `CCc1nnc2n1CCN(C(=O)c1ccc3[nH]cnc3c1)C2`, the INHIBITION stood at -17.45%.
With `Clc1cnccc1N1CCCC2(CCCOC2)C1` (stereo not given) the figure was 48.73%; with `CCCN(CC(F)F)c1cc(COC)nc2ncnn12`, -6.73%.
With `Cc1cc(C(F)(F)F)nn1C(C)C(=O)NN1CCN(C)CC1` (stereo not given), the INHIBITION worked out at 32.88%.
For `Cc1cc2n(n1)CCN(c1nc(N)nc3c1CCNCC3)C2`, the INHIBITION is on record as 17.6%.
Turning to `CC(C)c1nn(C)c(N(C)C)c1CNC1CCN(CC2CC2)CC1`, the INHIBITION was 10.61%.
The same measure for `CCCc1ccc(OC23CCCN(CC2)C3)c(OC)c1` (stereo not given): -21.37%; for `Cc1nc2c(c(NC(C)C)n1)CCN(C1CCOCC1)CC2`: 53.44%.
With `O=C1O[C@@H]2CN(c3ncccn3)C[C@@H]2N1CCCc1ccc(F)cc1` the figure was 17.48%.
The same measure for `COc1cc(NC(=O)c2nc3ccccc3n(C)c2=O)cc(OC)c1`: -1.01%.
On to `Cc1noc(C(C)N2CCN(Cc3nnc(C4CC4)o3)CC2)n1` (stereo not given), for which the INHIBITION worked out at -4.99%.
The same measure for `Cc1ccsc1CN(C)C(=O)Cn1nc(-c2ccc(F)cc2)oc1=O`: 51.99%; for `O=S(=O)(NCCCn1cncn1)c1ccc2c(c1)OCCO2`: 65.71%.
The same measure for `COC(=O)c1cccc2nc([C@H]3CCN(CC(C)C)C3)oc12`: 53.46%; for `N#CC1(C(=O)N2CCCN(Cc3cscn3)CC2)CCCCC1`: 7.71%; for `O=C(Nc1ccccc1)C1CN(Cc2nccs2)CC12CCOCC2` (stereo not given): 11.9%.
